According to paper PMC5540273 (PLoS ONE, 2017):

Columns and labels:
Details in all cases: concentration: 1 μM, replicates: in singlicate; n = 1
[1] = system: AAK1
[2] = system: ABL1-nonphosphorylated
[3] = system: ABL1-phosphorylated
[4] = system: ABL2
[5] = system: ACVR1B
[6] = system: ACVR1
[7] = system: ACVR2A
[8] = system: ACVR2B
[9] = system: ACVRL1
[10] = system: T1, ADCK3
T1 construct: gene CABC1

[11] = system: ADCK4
[12] = system: AKT1
[13] = system: AKT2
[14] = system: AKT3
[15] = system: ALK
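Also: KINOMEscan kinase panel screen.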

Row | Structure (SMILES) | %Inh [1] [%] | %Inh [2] [%] | %Inh [3] [%] | %Inh [4] [%] | %Inh [5] [%] | %Inh [6] [%] | %Inh [7] [%] | %Inh [8] [%] | %Inh [9] [%] | %Inh [10] [%] | %Inh [11] [%] | %Inh [12] [%] | %Inh [13] [%] | %Inh [14] [%] | %Inh [15] [%]
1 | Cc1ccc(-c2nc(Nc3ccncc3)c3ccccc3n2)s1 [GSK189015] | 12 | 0 | 0 | 21 | 0 | 34 | 17 | 11 | 29 | 21 | 4 | 55 | 19 | 3 | 26
2 | CCCCc1nn2ncccc2c1-c1ccnc(NC2CC2)n1 [GW684374] | 14 | 0 | 0 | 0 | 0 | 2 | 0 | 0 | 0 | 61 | 38 | 0 | 0 | 0 | 17
3 | Cc1ccc(NC(=O)c2ccc(Cl)cc2)cc1-c1ccc(C(=O)Nc2ccncc2)cc1 [GSK1398467] | 8 | 0 | 0 | 20 | 0 | 7 | 0 | 10 | 0 | 15 | 0 | 0 | 19 | 0 | 18
4 | COc1cccc(C2=C(Nc3cc(Cl)c(O)c(Cl)c3)C(=O)NC2=O)c1 [SB-390767] | 0 | 0 | 4 | 19 | 0 | 20 | 0 | 2 | 19 | 1 | 0 | 0 | 0 | 0 | 29
5 | O=C(Nc1n[nH]c2nc(-c3ccco3)c(Br)cc12)C1CCN(Cc2ccccc2)C1.O=C(O)[C@H](O)[C@@H](O)C(=O)O (stereo not drawn) [SB-742034] | 29 | 33 | 23 | 4 | 20 | 0 | 21 | 0 | 28 | 7 | 0 | 0 | 3 | 3 | 5
6 | CS(=O)(=O)CCNCc1nc(-c2ccc3ncnc(Nc4ccc5c(cnn5Cc5ccccc5)c4)c3c2)cs1.Cl.Cl [GW569716] | 0 | 68 | 0 | 13 | 0 | 1 | 0 | 0 | 0 | 10 | 54 | 0 | 2 | 0 | 31
7 | CC(C)c1ccc(O)cc1Nc1ccnc2ccc(C(F)(F)F)cc12 [GW482059] | 0 | 0 | 0 | 3 | 0 | 0 | 43 | 0 | 19 | 0 | 2 | 0 | 0 | 0 | 15
8 | O=C1NC(=O)C(c2ccc(Cl)cc2)=C1Nc1cccc(Cl)c1 [SB-317651] | 0 | 47 | 0 | 0 | 0 | 0 | 0 | 0 | 16 | 17 | 0 | 0 | 5 | 0 | 0
9 | CC(=O)c1c(C)c2cnc(Nc3ccc(N4CCNCC4)cn3)nc2n(C2CCCC2)c1=O | 0 | 28 | 0 | 0 | 0 | 0 | 0 | 0 | 0 | 0 | 0 | 0 | 0 | 11 | 5
10 | CSc1ccc(-c2nc3n(c2-c2ccncc2)CCC3)cc1 [SKF-105561] | 0 | 16 | 0 | 12 | 4 | 5 | 0 | 2 | 21 | 0 | 0 | 6 | 0 | 6 | 8
11 | COc1cccc(NC(=O)Nc2ccc(C)c(-c3ccc(C(=O)Nc4ccncc4)cc3)c2)c1 [GSK1398474] | 0 | 4 | 0 | 21 | 0 | 0 | 0 | 12 | 0 | 30 | 12 | 0 | 16 | 0 | 23
